The supplement of paper PMC6522484
± gives the standard deviation of the averaged measurements.

How the values were obtained:
DLD1 [1] = assay: cell viability (CellTiter-Glo) relative to plate median (fraction of plate median); higher = more viable cells; conditions: 5 µM; treatment time 24 h; reporter: 7TFP
Method in brief: (§1)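 Colorectal cancer lines with stably integrated lentiviral TCF/Wnt firefly luciferase reporters received library compounds at a final 5 µM, 24 h after seeding into 384-well plates, for a 24 h exposure. Reported figures are plate-median-normalised firefly luciferase or CellTiterGlo luminescence per well. They average two independent replicates.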

HCT116 = assay: as above; conditions: 5 µM; treatment time 24 h; reporter: TCF4/Wnt
Method in brief: as §1

SW480 [2] = assay: as above; conditions: 5 µM; treatment time 24 h; reporter: 7TFP
Method in brief: as §1

DLD1 [3] = assay: TCF/Wnt firefly luciferase reporter signal relative to plate median (fraction of plate median); higher = higher Wnt reporter signal; conditions: 5 µM; treatment time 24 h; reporter: 7TFP
Method in brief: as §1

SW480 [4] = assay: as above; conditions: 5 µM; treatment time 24 h; reporter: 7TFP
Method in brief: as §1

Row | Structure (SMILES) | cell viability (DLD1 [1]) | cell viability (HCT116) | cell viability (SW480 [2]) | TCF/Wnt firefly luciferase reporter signal (DLD1 [3]) | TCF/Wnt firefly luciferase reporter signal (SW480 [4])
1 | CC(CN(C)C)CN1c2ccccc2Sc2ccccc21 (stereo not given) | 1 ± 0.12 | 1.02 ± 0.065 | 1.06 ± 0.057 | 0.997 ± 0.15 | 1.08 ± 0.071
2 | C=C(C)[C@@H]1CC[C@]2(CO)CC[C@]3(C)[C@H](CC[C@@H]4[C@@]5(C)CC[C@H](O)C(C)(C)[C@@H]5CC[C@]43C)[C@@H]12 | 0.995 ± 0.064 | 0.973 ± 0.053 | 0.978 ± 0.027 | 1.135 ± 0.0071 | 1.045 ± 0.0071
3 | COc1ccccc1OCC(O)COC(N)=O (stereo not given) | 1.02 ± 0.076 | 1.01 ± 0.089 | 0.995 ± 0.035 | 0.982 ± 0.054 | 0.967 ± 0.047
4 | N=C(N)N | 0.982 ± 0.025 | 0.95 ± 0.16 | 1.02 ± 0.014 | 0.924 ± 0.076 | 1.025 ± 0.0071
5 | CN(C)CCOC(c1ccc(Cl)cc1)c1ccccn1 (stereo not given) | 1.004 ± 0.0085 | 0.977 ± 0.033 | 0.916 ± 0.088 | 0.888 ± 0.0057 | 0.891 ± 0.12
6 | Clc1ccc(C(Cn2ccnc2)OCc2ccsc2Cl)c(Cl)c1 (stereo not given) | 0.966 ± 0.077 | 0.98 ± 0.085 | 1.005 ± 0.0071 | 0.923 ± 0.14 | 0.894 ± 0.023
